Records with an inconclusive call do not appear. Calls follow the shape of the dose curve; as a rule, active = well fitted curve in either direction with a large enough effect (not every such curve was filed as active); inconclusive = small, poorly fitted or top-dose-only effect, or another doubt; inactive = flat fitted curve, though single readings scatter.
test: AP1 Signaling Pathway (AID 357); conditions: ME-180 (cervical carcinoma) AP-1-bla reporter, EGF-induced, beta-lactamase ratio, 5 h; at 17.2 µM (top of the series) unless noted
Method in brief: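 AP-1-bla ME-180 cells with beta-lactamase reporter under AP-1 response element, stimulated with EC50 EGF; compounds titrated, 5 hours at 37 degrees Celsius. CCF4 read at 460/530 nm ratio; positive and negative modulators judged by AC50.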
% is scaled to controls: 0 for no effect and ±100 for the full control effect.

Activity change, negative = inhibition, inactive:
COc1cccc(C2CC(c3ccccc3Cl)n3nc(N)nc3N2)c1 (configuration not stated) -5.25%
C=CCOc1nc2c(c(=O)n(Cc3ccc(Cl)c(Cl)c3)c(=O)n2C)n1C -3.25%
Cc1ccc2c(c1)C(CCN)C(=O)N2Cc1ccccc1 (configuration not stated) 19.6%
CC1(C)Cc2c(C#N)c(N3CCN(C(=O)c4ccccc4)CC3)nc(-c3ccco3)c2CS1 -7.63%
CC1(C)Cc2c(C#N)c(NCCN3CCOCC3)nc(-c3ccco3)c2CO1 -12.2%
Cc1ccc(N(Cc2cc3ccccc3[nH]c2=O)C(=O)c2ccco2)c(C)c1 -26.3%
COc1ccc2nc(SCC(=O)O)nc(C)c2c1 5.08%
Cc1ccc(-n2nc3cc(Cl)c(NC(=O)c4ccco4)cc3n2)cc1 28.5%
CC(C)(C)C1=Nn2c(nnc2C2CCCCC2)SC1 -2.23%
CCN(CC)CCN1C(=O)C(=O)/C(=C(/O)c2c(C)[nH]c(C(=O)OC)c2C)C1c1ccccc1 (configuration not stated) 2.47%
CCOC(=O)C(Oc1ccc(=O)[nH]n1)C(C)=O (configuration not stated) 3.6%
COc1cc(C2C(C#N)=C(N)Oc3cc(C)n(CCN4CCOCC4)c(=O)c32)cc(OC)c1OC (configuration not stated) 10.6%
CCOC(=O)C1/C(=N\O)CC(C)(O)C(C(=O)OCC)C1c1ccc(N(C)C)cc1 (configuration not stated) 6.52%
Nc1ccc(Cl)cc1/C(=N/O)c1ccccc1 -16.4%
COCCN(CCOC)C(=O)C12CCC(C)(C(=O)C1)C2(C)C (configuration not stated) 9.52%
Oc1ccc2ccccc2c1C=NC12CN3CCN(CN(C3)C1)C2 6.89%
N#Cc1nc(-c2cccs2)oc1NCCc1ccccc1 -17.4%
O=C(O)CC(C(=O)OCCOc1ccccc1)N1CCOCC1 (configuration not stated) -4.83%
COc1ccccc1C(=O)Nc1cc(Cl)ccc1O -12.2%
CCOP(=O)(c1ccccc1)c1nc(-c2ccc(F)cc2)oc1N1CCCCC1 (configuration not stated) -11.9%
CN(C)C(CN1C(=O)C2CC=CCC2C1=O)c1cn(C)c2ccccc12 (configuration not stated) 10.2%
COc1cccc2c(=O)c(SC(F)(F)C(F)C(F)(F)F)c(C)[nH]c12 (configuration not stated) -13.4%

Source: PubChem BioAssay (NCATS)
